Assay outcomes from PubChem.
An excerpt weighted towards active compounds, which were near 5.2% of everything screened.
Sfp PPTase inh – qHTS Assay for Inhibitors of Bacillus subtilis Sfp phosphopantetheinyl transferase (PPTase); 4'-phosphopantetheinyl transferase ffp (Bacillus subtilis), Q9F4F7; Biochemical Sfp PPTase activity, qHTS; Potency, µM, without a hit: largest response in the series, negative = inhibition, actives largely listed as inhibitors; 310,000 tested, 3.5% active;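 also: the enzyme is Sfp with the accession as filed and its product quenches rhodamine fluorescence; potency is read from the fitted curve at half-maximal effect; 0% = enzyme reaction without inhibitor and -100% = no enzyme wells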
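Fluorescence-quenching assay with 15 nM Sfp, 5 uM rhodamine-CoA and 12.5 uM BHQ-2-labelled ybbR peptide in pH 7.6 Hepes/MgCl2 buffer. Enzyme was pre-incubated with compound for 15 min at room temperature. Rate was taken from the 30-min fluorescence change (525/598 nm).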
Tau fluor counter – Counterscreen qHTS for Inhibitors of Tau Fibril Formation, Fluorescence Polarization; tau K18 P301L Alexa594 fluorescence, heparin fibrillization; Potency, µM (top dose mostly 57.7 µM), inactives show top-dose activity change, negative = decrease; 280,000 tested, 0.93% active; AID 1463, 2008; also: potency is read from the fitted curve at half-maximal effect; nearly all actives have a fitted effect of over 55% in size
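Human tau K18 P301L (15 uM unlabeled, 0.24 uM Alexa 594-labeled) in 100 mM sodium acetate pH 7 with 20 uM heparin, 6 hr at 37 C. ThT 30 uM added, 1 hr ambient; Alexa 594 FP and total fluorescence read at 555/632 nm.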
FBPA coupling cs – qHTS Assay for Inhibitors of Fructose-1,6-bisphosphate Aldolase from Giardia Lamblia: Coupling assay counterscreen; coupling enzyme system counterscreen, AmpLite Red fluorescence; activity change, negative = inhibition, % at 58.2 µM, hits read low; 290,000 tested, 0.67% active; AID 2472, 2010; in the data active = activity change below about -30%
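Activity here indicates interference with the coupling reaction, not aldolase inhibition. Compounds at 57.5 uM final met coupling enzymes for 10 min at RT; substrate and AmpLite Red detection followed, with a 525/598 nm fluorescence read after 20 min.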
Tau ThT inhib – qHTS for Inhibitors of Tau Fibril Formation, Thioflavin T Binding | Microtubule-associated protein tau (Homo sapiens), P10636 | recombinant tau K18 P301L, heparin-induced fibrillization, ThT fluorescence | Potency, µM (doses to about 57.4 µM), inactives show at the highest dose activity, negative = inhibition, hits mostly inhibitors | 270,000 tested, 2.1% active | AID 1460, 2008; also: potency is read from the fitted curve at half-maximal effect; nearly all actives have a fitted effect of over 55% in size
Target sequence (P10636 561-689 P618L limits assumed): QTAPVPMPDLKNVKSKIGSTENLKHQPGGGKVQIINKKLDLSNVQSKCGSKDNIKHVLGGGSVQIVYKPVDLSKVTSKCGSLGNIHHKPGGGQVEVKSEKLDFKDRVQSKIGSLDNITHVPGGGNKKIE
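Fibril formation assay: tau K18 P301L at 15 uM with trace Alexa 594 label, heparin inducer 20 uM, pH 7 sodium acetate buffer, 37 C for 6 hr; endpoint ThT signal.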
Tau fibril FP – qHTS for Inhibitors of Tau Fibril Formation, Fluorescence Polarization; Microtubule-associated protein tau (Homo sapiens), P10636; K18 P301L tau heparin fibrillization, Alexa594 FP, 6 h; Potency, µM (doses to about 57.7 µM), inactives show top-dose activity, negative = inhibition, actives largely listed as inhibitors; 280,000 tested, 0.39% active; AID 1468, 2008; also: potency is read from the fitted curve at half-maximal effect; nearly all actives have a fitted effect of over 55% in size
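K18 P301L tau (15 uM unlabeled/0.24 uM Alexa 594-labeled, final) + compound + heparin 20 uM final; 100 mM NaOAc pH 7; 6 hr 37 C; ThT 30 uM final added, 1 hr RT; FP ex 555/em 632 nm.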
* = called active by the depositor; ? = inconclusive; nt = not tested or not shown; [ ] = remark or other dose. Unless noted, calls follow the shape of the dose curve; as a rule, active = well fitted curve in the direction sought with a large enough effect; inconclusive = small, poorly fitted or top-dose-only effect, or another doubt; inactive = no such curve, though single readings can be large; an effect the other way counts as inactive or inconclusive. Unless noted, % is scaled to controls: 0 for no effect and ±100 for the full control effect.

SMILES | Sfp PPTase inh | Tau fluor counter | FBPA coupling cs | Tau ThT inhib | Tau fibril FP
CCC(Sc1nc2nccnc2c(=O)n1Cc1ccc(OC)cc1)C(=O)NC1CCCCC1 (stereo not drawn) | nt | -2% | nt | 1% | 0%
Nc1ccc(-c2nc3ccc(-c4nc5ccccc5o4)cc3[nH]2)cc1 | 13% | 16µM*[quencher] | -2 | 8.9µM* | 2%
O=C(Cn1cc(SCc2ccccc2F)c2ccccc21)N1CCCCCC1 | nt | ? | nt | ? | 2%
COc1cc(/C=N/N(C)c2ccccc2)ccc1O | -9% | ? | -2 | 13µM* | 10%
O=[N+]([O-])c1ccc(/C=N/N=C/c2ccc([N+](=O)[O-])o2)o1 | 3% | ? | -20 | 13µM* | ?
COc1ccc(-n2c(=O)c(CCc3ccccc3)nc3cnc(OC)nc32)cc1 | 21% | nt | 5 | nt | nt
CC(C(=O)O)N1C(=O)/C(=C/c2cccn2C)SC1=S (stereo not drawn) | 56µM* | -8% | 14 | 18µM* | 0%
CCc1nnc(NC(=O)c2sc3nc4c(cc3c2N)CCCCC4)s1 | 1% | -18% | 6 | 1.4µM* | 17%
C/C(=N\NC(=O)c1ccc(Br)o1)c1cc2c(cc1NC(=O)CCC(=O)O)OCO2 | 45µM* | nt | nt | nt | nt
COc1ccc(Nc2ncc(C(=O)N3CCN(c4ccc(F)cc4)CC3)c3ccccc23)cc1 | 11% | 13µM*[quencher] | -3 | ? | ?
Cc1cc(=O)[nH]c(SCC(=O)Nc2cccc3ccccc23)c1C#N | 50µM* | -4% | 0 | -7% | 9%
COc1ccc(-c2cn3cc(C)ccc3n2)cc1F | 10% | -10% | -34* | ? | -13%
C#CCOCCOCCOCCNc1nc(N2CCN(C(=O)[C@H]([C@@H](C)CC)n3cc([C@@H](N)CC(C)C)nn3)CC2)nc(N2CCN(C(=O)[C@H](Cc3cc4ccccc4[nH]3)n3cc([C@@H](N)CC(C)C)nn3)CC2)n1 | -9% | -10% | 0 | ? | 0%
CCOc1ccc(NC(=O)C(=O)NCC(c2cccnc2)N2CCc3ccccc32)cc1 (stereo not drawn) | nt | 2% | nt | 15% | -5%
Cc1noc(-c2ccc(CSCCC(=O)O)cc2)c1NC(=O)OC(C)c1ccccc1Cl (stereo not drawn) | 1% | nt | 5 | nt | nt
Cc1ccc(C(=O)N/N=C/c2cccc(OC(=O)/C=C/c3ccco3)c2)cn1 | 32µM* | ? | 0 | ? | -1%
O=C(O)C(Cc1cn[nH]n1)=NO | 79µM* | 5% | -2 | -1% | 0%
COc1ccc(-c2noc(-c3ccc(N4CCCCC4)c([N+](=O)[O-])c3)n2)cc1 | nt | -4% | nt | 9% | -9%
CC(C)(Oc1ccc(-c2ccco2)cc1)C(=O)O | 35µM* | 0% | 1 | -13% | -4%
CCc1ccc(C2=NN(C(C)=O)C(c3ccco3)C2)cc1 (stereo not drawn) | 25µM* | -12% | -6 | ? | 9%
COc1ccc2[nH]c(O)c(N=NC(=O)Cc3cccs3)c2c1 | -22% | ? | -7 | 16µM* | 14%
[O][C@H]1[C@@H](O)[C@@H](CO)O[C@@H](O[C@@H]2[C@@H]3OC[C@H]2O[C@H](O[C@@H]2[C@@H](O)[C@H](C[C@@H]4[C@@H]5OC[C@H]4O[CH][C@@H]5O)O[C@H](CO)[C@@H]2OS(=O)(=O)O)[C@@H]3OS(=O)(=O)O)[C@@H]1O | 5% | -7% | 1 | -3% | -3%
CCOc1ccccc1NC(=O)CSc1nc2c(oc3ccccc32)c(=O)n1-c1ccc(C)c(C)c1 | nt | -17% | nt | 1% | -13%
CC(C)c1ccc(NC(=O)C2CCC(CNS(=O)(=O)c3ccc4c(c3)CCCC(=O)N4)CC2)cc1 (stereo not drawn) | nt | -11% | nt | -16% | -1%
COc1ccc(NS(=O)(=O)c2ccc3[nH]c4c(c3c2)CCCC4)cc1Cl | nt | 8.9µM*[quencher] | nt | -13% | -13%
SMILES | Sfp PPTase inh | Tau fluor counter | FBPA coupling cs | Tau ThT inhib | Tau fibril FP
COc1ccc(C)cc1NC(=O)CSc1nnc(COc2ccc(Cl)cc2)n1Cc1ccco1 | ? | -20% | 3 | ? | 5%
CCC(C)N=C1Sc2nc3ccc(C)cc3cc2CN1CCOC (stereo not drawn) | 45µM* | -3% | 1 | ? | 0%
CCOc1ccccc1NC(=O)N1CCC(N2CCN(Cc3ccccc3)C(=O)C2=O)CC1 | nt | -1% | nt | 5% | -3%
CCOC(=O)C(=O)c1c(C)cc2ccccn12 | -13% | -8% | -13 | -13% | -3%
CCOC(=O)N1CC=C2C(C#N)=C(N)C(C#N)(C#N)[C@H](c3ccsc3)[C@H]2C1 | -6% | -12% | 1 | ? | ?
Cc1c(C(=O)O)c(C(=O)O)nc2ccc(N3CCOCC3)cc12 | 40µM* | -6% | -21 | -4% | -15%
CCN1C/C(=C/c2cccs2)c2nc3ccccc3c(C(=O)O)c2C1 | 45µM* | -17% | -7 | ? | -6%
Cc1nc2cccnc2n1C1CCN(S(=O)(=O)c2ccc(C(C)C)cc2)CC1 | nt | 1% | nt | -2% | 10%
COc1cc(OC)cc(C(=O)N2CC(=O)Nc3ccc(Cl)cc3C2c2ccccc2)c1 (stereo not drawn) | nt | -13% | nt | -5% | -15%
Cc1ccc(C)n1-c1nnc(N2CCCC(C(=O)NCc3ccc(Cl)cc3)C2)s1 (stereo not drawn) | nt | -10% | nt | -20% | ?
CCOc1ccccc1CNC(=O)c1oc2c(c1C)-c1[nH]ncc1CC2 | nt | -13% | nt | -19% | 0%
Cc1ccsc1/C=C1/SC(N2CC(C)OC(C)C2)=NC1=O (stereo not drawn) | 56µM* | -7% | 0 | ? | -2%
COc1ccc(/C(=N/OC(C)=O)c2nccc3cc(OC)c(OC)cc23)cc1OC | -6% | 9% | -32* | nt | 1%
Cc1ccc(NC(=O)C(OC(=O)c2ccc(F)cc2)c2ccccc2)cc1Cl (stereo not drawn) | 30% | ? | -2 | -1% | ?
Cc1oc2c(c1C(=O)c1ccc(Cl)cc1)C(=O)C(=O)c1ccccc1-2 | ? | -28% | -79* | 2.2µM* | ?
COc1ccc(C(c2c(O)nc(SC)n(C)c2=O)c2c(O)nc(SC)n(C)c2=O)cc1O | 50µM* | -10% | 8 | ? | ?
NC(=O)CSc1nnc(-c2ccccn2)n1Cc1ccco1 | 1% | -1% | 1 | -10% | 3%
O=C(NCCNc1ccc(Cl)cc1[N+](=O)[O-])c1cccnc1 | 9% | -14% | 1 | ? | 3%
COc1cc(OC)c(NC(=O)c2c(C)oc3nc(C)nc(N4CCOCC4)c23)cc1Cl | nt | -1% | nt | -1% | 3%
